Bioassay records (PubChem)
CD40 NFkB inh: CD40 pathway inhibition in BL2 cells; inhibition, % at 10 µM; actives 0.94% (n = 83,000); BL2 NF-kB luciferase reporter, CD40L-induced, 4 h; AID 1053188;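 active means mean inhibition of at least 50% with a set share of replicates also reaching that level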
Of the large screens only hits and unclear results are named; the others gave an inactive call; [ ] = another dose, or the depositor's remark. This is one part of a sample in which hits are shown more often than they occur.

C[C@@H]1CN([C@@H](C)CO)C(=O)c2c(c3ccccc3n2C)-c2ccccc2CO[C@H]1CN(C)Cc1cccc(C(F)(F)F)c1	CD40 NFkB inh 78[25 µM]
N#C[C@H]1[C@H](c2ccc(C#Cc3cccc(F)c3)cc2)[C@@H](CO)N1C(=O)C1CC1	none
C[C@@H]1CN([C@H](C)CO)C(=O)c2ccccc2-c2ccccc2CO[C@@H]1CN(C)S(C)(=O)=O	none
CC(C)NC(=O)N1C[C@@H]2[C@H](c3ccccc31)[C@H](CO)N2C(=O)c1ccc(F)cc1	none
COc1ccc2c3c(n(C)c2c1)[C@@H](CO)N(C(=O)Nc1ccc(F)cc1)CC31CCN(C(=O)c2ccc3c(c2)OCO3)CC1	none
CN1C(=O)c2cc(NC(=O)C3CCC3)ccc2OC[C@@H]2O[C@H](CC(=O)NCc3ccccc3F)CC[C@@H]21	none
O=C(NCC[C@H]1CC[C@@H](NS(=O)(=O)c2ccc(F)cc2)[C@@H](CO)O1)c1ccc2c(c1)OCO2	none
COc1ccc(NC(=O)N(C)C[C@@H]2OCc3ccccc3-c3ccccc3C(=O)N([C@@H](C)CO)C[C@H]2C)c(OC)c1	none
C[C@H](CO)N1C[C@H](C)[C@H](CN(C)C(=O)Nc2ccc(C(F)(F)F)cc2)OCCCC[C@H](C)Oc2ccc(NC(=O)Nc3ccc4c(c3)OCO4)cc2C1=O	none
O=C(NCc1ccccn1)C1CCN(S(=O)(=O)c2ccccc2)CC1	none
C[C@@H](O)C#Cc1ccc([C@@H]2[C@H](CO)N3CCCCN(S(=O)(=O)Cc4ccccc4)C[C@@H]23)cc1	none
C[C@@H]1CN([C@H](C)CO)C(=O)c2c(c3ccccc3n2C)-c2ccccc2CO[C@@H]1CN(C)Cc1cccc(O)c1	none
COC(=O)c1ccc2c(=O)[nH]c(COC(=O)c3c(-c4ccccc4)noc3C)nc2c1	CD40 NFkB inh 29
Cc1noc(C)c1S(=O)(=O)Nc1ccc2c(c1)CC(=O)N([C@@H](C)CO)C[C@@H](C)[C@H](CN(C)C(=O)Nc1cccc3ccccc13)O2	none
O=C(Cc1ccccn1)N1CC(=O)N2[C@H](C1)[C@H](c1ccc(C#CCC3CCCC3)cc1)[C@@H]2CO	none
C[C@H](CO)N1C[C@H](C)[C@H](CN(C)CC2CCCCC2)Oc2ccc(NC(=O)Nc3ccc(C(F)(F)F)cc3)cc2C1=O	CD40 NFkB inh 69
CNC(=O)C[C@H]1CC[C@H]2[C@@H](COC[C@@H](O)CN2Cc2ccccc2F)O1	none
COc1ccccc1NC(=O)N(C)C[C@H]1OCc2ccccc2-c2c(n(C)c3ccccc23)C(=O)N([C@@H](C)CO)C[C@@H]1C	none
Cc1c(C(=O)OCCOc2ccccc2)[nH]c2c1C(=O)CCC2	CD40 NFkB inh 66
O=c1[nH]c(=O)n(C2CCCO2)cc1F (centres undefined)	none
COc1ccc(C[C@@H]2CCn3cc(nn3)COC[C@H](C)NC2=O)cc1	none
N#C[C@@H]1[C@H](c2ccc(C#Cc3ccccc3F)cc2)[C@H](CO)N1C(=O)C1CC1	none
C[C@@H]1CN([C@H](C)CO)C(=O)c2cc(N(C)C)ccc2O[C@@H](C)CCCCO[C@H]1CN(C)C(=O)Cc1ccccc1	none
C[C@@H]1CN([C@H](C)CO)C(=O)c2c(c3ccccc3n2C)-c2ccccc2CO[C@H]1CN(C)S(=O)(=O)c1ccc([N+](=O)[O-])cc1	none
CCOC(=O)NCC(Cc1ccc(OCCc2nc(-c3ccccc3)oc2C)cc1)N/C(C)=C/C(=O)c1ccc(C(F)(F)F)cc1 (centres undefined)	none
COc1ccc(N2CCN(C(=O)Cn3c(=O)c4cccn4c4cccnc43)CC2)cc1	none
COc1ccccc1NC(=O)N(C)C[C@@H]1OCc2ccccc2-c2c(n(C)c3ccccc23)C(=O)N([C@H](C)CO)C[C@H]1C	none
N#C[C@H]1[C@H](c2ccc(C#Cc3cccc(F)c3)cc2)[C@@H](CO)N1C(=O)C1CCC1	CD40 NFkB inh 55
CN1c2ccc(C#Cc3cccnc3)cc2[C@H]2[C@H](CCN2C(=O)C2CCCCC2)[C@H]1CO	none
CCCC#Cc1ccc([C@H]2[C@@H](CO)N(C(=O)C3CCCC3)[C@H]2C#N)cc1	none
CCCC(=O)N1CCC2(CC1)CN(Cc1ccc(Cl)cc1)[C@H](CO)c1[nH]c3cc(OC)ccc3c12	none
COc1ccc(C(=O)/C=C/C(=O)N(CC(=O)NC2CCCCC2)Cc2ccccc2)c(O)c1	CD40 NFkB inh 105
OC(CCN1CCC2CCC(C2)C1)c1ccc(Br)cc1 (centres undefined)	none
N#C[C@H]1[C@H](c2ccccc2C2=CCCCC2)[C@@H](CO)N1C(=O)NC1CCCCC1	none
CCCc1c(C(=O)OCC)[nH]c2c1C(=O)CCC2	none
C[C@@H]1CN([C@H](C)CO)C(=O)c2c(c3ccccc3n2C)-c2ccccc2CO[C@H]1CN(C)Cc1cccc(C(F)(F)F)c1	CD40 NFkB inh 76[25 µM]
N#C[C@@H]1[C@H](c2ccc(C3=CCCCC3)cc2)[C@H](CO)N1C(=O)c1cccc(F)c1	none
CCCNC(=O)N1[C@H](C#N)[C@@H](c2ccc(C#Cc3cccc(F)c3)cc2)[C@@H]1CO	none
CCS(=O)(=O)N1[C@H](CO)[C@H](c2ccc(C#Cc3ccccc3F)cc2)[C@@H]1C#N	none
CC(=O)NCCc1ccc(O)cc1	none
CN1C(=O)c2cc(NC(=O)C3CC3)ccc2OC[C@@H]2O[C@H](CC(=O)NCCc3ccncc3)CC[C@@H]21	none
COc1ccc2c3c(n(C)c2c1)[C@H](CO)N(C(=O)Nc1ccc(F)cc1)CC31CCN(C(=O)c2ccc3c(c2)OCO3)CC1	CD40 NFkB inh 65[25 µM]
Cn1cnc(S(=O)(=O)N2C[C@@H](O)COC[C@@H]3O[C@H](CC(=O)NCc4cccc(F)c4)CC[C@H]32)c1	none
C[C@@H]1CN([C@@H](C)CO)C(=O)Cc2cc(NS(=O)(=O)c3ccc(F)cc3)ccc2O[C@H]1CN(C)Cc1ccc(C(F)(F)F)cc1	CD40 NFkB inh 72
CNC[C@H]1OCc2ccccc2-c2c(n(C)c3ccccc23)C(=O)N([C@@H](C)CO)C[C@H]1C	none
COc1ccc(S(=O)(=O)N(C)C[C@@H]2Oc3ccc(NC(=O)Nc4ccc(C(F)(F)F)cc4)cc3C(=O)N([C@H](C)CO)C[C@@H]2C)cc1	none
COC(=O)CCS(=O)(=O)c1nc(-c2ccccc2)cc(C(F)(F)F)n1	CD40 NFkB inh 95
C[C@@H]1CCCCO[C@H](CN(C)C(=O)Nc2ccc3c(c2)OCO3)[C@H](C)CN([C@@H](C)CO)C(=O)c2cc(NS(=O)(=O)c3cccs3)ccc2O1	none
N#C[C@H]1[C@@H](c2ccc(C#Cc3cccc(F)c3)cc2)[C@@H](CO)N1C(=O)C1CCCC1	none
CCNC1=C(Cl)C(=O)c2ccccc2C1=O	none
COc1ccc(S(=O)(=O)N(C)C[C@@H]2OCCCC[C@H](C)Oc3ccc(NC(=O)Nc4ccc(F)cc4)cc3C(=O)N([C@H](C)CO)C[C@H]2C)cc1	none
CCCN1[C@@H]2Cn3c(ccc(-c4ccccc4F)c3=O)[C@H]1[C@@H](C(=O)NCCOC)[C@@H]2CO	none
